According to ChEMBL document CHEMBL3988442, “University of Dundee, Small-Polar-MMV Screening Library” (2021):
The campaign covered roughly 48,000 compounds. About 13,000 (27%) showed an effect of 50% or more. This is one part of the list.

Tested on: Wolbachia pipientis
Assay: Anti-Wolbachia Cell-Based Screen
Format: functional
Parameters: scale not given: in the data most compounds retested in dose-response had high values
Conditions: 5 µM

Structure (SMILES) | Percent Effect
CCN(CCn1cccn1)Cc1nc(-c2ccoc2)oc1C | -32.03%
CCCn1ncc(CN2CCCCC2CCCOC)c1C (configuration not stated) | -0.2831%
O=C(NCCO)Nc1c(F)cc(F)cc1-c1ccccc1 | 122.6%
NS(=O)(=O)CCN1CCOC(c2ccc(Cl)cc2)C1 (configuration not stated) | -9.973%
CNCc1ccc([C@@H]2CN(C)C[C@H]2C(N)=O)cc1.Cl | 68.94%
COCCN(CCOC)Cc1nc2c(cnn2C)c(=O)[nH]1 | 107.8%
Cc1occc1C(=O)N1CC[C@@H](N2CCOCC2)[C@@H]1Cc1ccccc1 | 5.558%
Cc1ccc(C)c(NC(=O)N2CCC3(CC2)NC(=O)CC3C(=O)O)c1 (configuration not stated) | -4.672%
Cc1cnn(C2CCCN(C(=O)CN(C)c3cnccn3)C2)c1 (configuration not stated) | 6.201%
O=C(NC1CC(=O)N(C2Cc3ccccc3C2)C1)c1cc[n+]([O-])cc1 (configuration not stated) | 5.46%
O=C1CC(c2ccc(C(=O)O)cc2)c2ncn(-c3cccc(Cl)c3)c2N1 (configuration not stated) | -0.6524%
C=C(C)COc1cccc(C(=O)N(C)C(C)c2ccncn2)c1 (configuration not stated) | -7.553%
O=C(O)COc1ccc(Cl)cc1CN1CCC2(CCNCC2)CC1 | -7.41%
CC1(C)OCC(CNC(=O)c2cnn(-c3cccc(Cl)c3Cl)c2N)O1 (configuration not stated) | 190.2%
CN(C)c1ccccc1C(=O)N1C[C@@H](CN2CCCCC2)[C@@H](CO)C1 | -1.886%
Cc1nc(C)n(CC2CCCCN2CC(=O)Nc2cc(C)on2)n1 (configuration not stated) | 106.4%
Cn1ccc(C(=O)N2CCCC(Cc3cnc4ccccc4c3)C2)n1 (configuration not stated) | 126.8%
Cn1cc(C2CCCN2C(=O)c2ccc(Br)o2)cn1 (configuration not stated) | -1.087%
CCOCCOC(C)C(=O)Nc1ccc2c(ccn2CC)c1 (configuration not stated) | -1.618%
COCc1nc(C(=O)N(Cc2ccccc2)CC(C)C(=O)O)cs1 (configuration not stated) | 6.809%
COc1ccccc1N1CC(NC(=O)Cn2cc(C(C)C)nn2)CC1=O (configuration not stated) | 82.88%
CCCn1nc(C)c(CNC(=O)C2COc3ccc(OC)cc3C2)c1C (configuration not stated) | -13.51%
CCN1CCN(C2CCN(Cc3cc(C)on3)CC2)C1=O | -12.89%
c1coc(CN2CCn3c(CN4CCOCC4)nnc3C2)c1 | 0.1546%
Cc1occc1C(=O)N1CCC2(CCCN(CC3CCC3)C2=O)C1 (configuration not stated) | -0.1295%
O=C1NCC2(CCCN(Cc3ccccc3OCCO)C2)O1 (configuration not stated) | -12.98%

Structure (SMILES) | Percent Effect
COC1CCN(C(=O)C2CC(=O)N(c3ccccc3Br)C2)CC1 (configuration not stated) | -10.75%
CNC(=O)Cc1ccccc1NC(=O)N[C@H]1c2ccccc2C[C@H]1O | 73.79%
CC(C)c1nc2n(n1)CC(NCc1nc(-c3cccnc3)no1)CC2 (configuration not stated) | -4.778%
CNS(=O)(=O)Cc1ccc(CNC(=O)c2ccc(C)[nH]c2=O)cc1 | 6.775%
Cc1ccc(OC2(C(=O)O)CCN(C(=O)c3cc(C)oc3C)CC2)cn1 | -11.44%
CCc1ncc2c(n1)CN(CC(=O)Nc1nnc(C)s1)CC2 | -0.5205%
O=C(COCc1ccccc1)N1CCN(c2ccc(Cl)cn2)CC1 | 1.398%
CC(C)NC(=O)C(C)S(=O)(=O)c1cc2c(cc1Cl)OCCO2 (configuration not stated) | -0.523%
O=C(CN1CCCC1Cn1cncn1)NCCc1c(F)cccc1F (configuration not stated) | -7.499%
O=C(Nc1ccc(N2CCCCC2)nc1)N1CCc2sccc2C1 | 2.777%
CC(=O)Nc1ccc2nc(-c3nccn3CCCN(C)C)ccc2c1 | 3.374%
Cc1nc(CN2CCCN(C(=O)c3cccn3C)CC2)cs1 | -4.038%
Cc1nc2ccccc2nc1CN1CCCC1Cn1cccn1 (configuration not stated) | 15.41%
CCN1CCCC(O)(CNCc2ccc3c(c2)OCO3)C1 (configuration not stated) | -9.558%
Cc1noc(-c2ccc(N3CCC[C@H]3CO)nc2)n1 | 4.962%
O=C(C1CCCN1c1ncnc2ccsc12)N1CCSCC1 (configuration not stated) | -9.281%
Cc1[nH]ccc1C(=O)N1CCCC(c2nccn2Cc2cscn2)C1 (configuration not stated) | -11.42%
Cc1nc(CNC(=O)NCC(O)c2ccc(F)cc2F)cs1 (configuration not stated) | -3.131%
CS(=O)(=O)CCOCCNc1ccc(C(F)(F)F)cc1C#N | -20.16%
CCn1c(C2CCN(C(=O)c3cc(CC(C)C)no3)CC2)nn(C)c1=O | 80.93%
N#Cc1cccnc1N1CCCN(C(=O)CCc2cccs2)CC1 | -1.405%
O=C(CCNC(=O)c1ccoc1)Nc1ccccc1F | -1.29%
Cc1cnc(C(=O)N2CCN(C(=O)C(C)C)[C@@H]3CS(=O)(=O)C[C@@H]32)cn1 | -9.288%
O=C1N(CCc2ccccc2)CCCC12CCN(C(CO)CO)C2 (configuration not stated) | -2.358%
COCCc1noc(CN(C)c2nc(C)nc(C)c2C)n1 | 89.33%
O=C1CCCC2(CCN(C(=O)c3cnccn3)CC2)N1 | -3.096%

Structure (SMILES) | Percent Effect
CCN(C)c1ncnc2c1CCN(C(=O)c1ccoc1C)CC2.O=C(O)C(F)(F)F | 0.8996%
CC(C)c1cccc(N2CCCC3(CCC(=O)N(C4CC4)C3)C2)n1 (configuration not stated) | 105.3%
CN(Cc1ccc(-n2cncn2)cc1)Cc1ncc[nH]1 | -14.86%
Cc1nc(C2CCCN2Cc2nc(C)c(C)o2)no1 (configuration not stated) | -0.5484%
FC(F)(F)c1cc(NCCn2ncnn2)nc(-c2cccnc2)n1 | -6.298%
COCC1CC2(CCN(C(=O)c3cnc4ccccc4c3)CC2)CO1.O=C(O)C(F)(F)F (configuration not stated) | 5.909%
C=C(C)COc1ccccc1NC(=O)N1CCOCC1CO (configuration not stated) | 6.942%
CCCn1cc2c(C(F)F)cc(SCC(=O)O)nc2n1 | 93.6%
CC1c2ncc(COCC3CC3)n2CCN1C.O=C(O)C(F)(F)F (configuration not stated) | -13.39%
Cc1ccc(NC2CCN(C(=O)CCc3cscn3)CC2)nn1 | 118.6%
COCC(=O)N[C@H]1C[C@@H](Cc2cc(CN3CCOCC3)on2)C1(C)C | -1.513%
Cc1c(Br)cccc1C(=O)NCC1CCNCC1.Cl | 5.039%
CCS(=O)(=O)N1C[C@@H](c2ccccc2)[C@@]2(CCNC2=O)C1 | 107.9%
CC(C)(CO)Nc1cc(-c2ccccc2)ncn1 | 83.59%
Cn1cc(Br)cc(NC(=O)Cc2cccs2)c1=O | -8.828%
O=C(O)C(F)(F)F.O=C(c1cc[nH]n1)N1CC[C@@H]2CN(Cc3ccccc3)S(=O)(=O)[C@@H]2CC1 | -14%
Cc1cc(CC(C)NC(=O)Cc2cc(F)ccc2C)[nH]n1 (configuration not stated) | -12.96%
Cc1ccc(CNC(C)c2cc(F)ccc2N2CCN(C)CC2)o1 (configuration not stated) | -9.069%
CC1N(CC2CC2)C(=O)COC12CCN(C(=O)c1ccncc1)CC2 (configuration not stated) | -6.799%
CN1CCCN(S(=O)(=O)c2cnn(C)c2)c2cc(Cl)ccc21 | -13.02%
COc1nc2c(cc1C(=O)NCCCc1nnc(N)s1)CCC2 | 10.88%
Cc1csc(N2CCN(Cc3cnc(C)s3)CC2C)n1 (configuration not stated) | -7.074%
CS(=O)(=O)c1ccc(NC(=O)N2CCc3sccc3C2)cn1 | 17.51%
COc1cccc(NC(=O)NCC(Cc2cnn(C)c2)C(N)=O)c1 (configuration not stated) | 2.392%
Cc1nn(C)cc1-c1cc(C(=O)NCC(C)(C)c2ccc(F)cc2)n[nH]1 | 130.7%
CCOCCN1CCn2c(C)nnc2C1 | 4.517%

Structure (SMILES) | Percent Effect
CC(C)CS(=O)(=O)N1C[C@H]2C[C@H](C(=O)NCc3ccccc3)[C@@H](C1)O2 | 6.255%
CC(C)(C)OC(=O)N1CSC[C@@H]1C(=O)NCc1cccc(C#N)c1 | -10.68%
Cc1nn(C)c(C)c1CN(C)c1nc(C2CCCC2)nc2c1cnn2C | 74.08%
O=C1CCCN1CCc1noc(-c2ccc(Cl)cc2)n1 | 5.135%
O=C1OCCN1CC(=O)N1C[C@H]2CC[C@@H]1CN(C(=O)c1cccnc1)C2 | -9%
O=C(NC1CCCC1)c1n[nH]c2c1CNCC2 | -11.08%
CCN1C[C@@H](C(=O)O)[C@H](c2cccc(OC)c2)C1 | 8.176%
COCC1CN(S(=O)(=O)N(C)C)Cc2ncn(CC3CC3)c21.O=C(O)C(F)(F)F (configuration not stated) | 108.7%
CC(C)OCCC(=O)NCCC(=O)N1CCN(c2ccccn2)CC1 | 105.6%
CCNC(=O)[C@@H]1C[C@@H](NC(=O)Cc2ccncc2)CN1Cc1ccsc1 | -6.435%
O=C(CN1CCCCC1Cn1cncn1)NCCOc1ccccc1 (configuration not stated) | 140%
Cc1cccc(CN2CCc3cc(C(=O)O)c(N(C)C)nc3CC2)n1.O=C(O)C(F)(F)F.O=C(O)C(F)(F)F | 105.7%
COCCN(Cc1ccncc1)C(=O)C1COc2c(cccc2OC)C1 (configuration not stated) | 4.804%
Cl.c1nc(CCC2CCCN2)cc(N2CCCCCC2)n1 (configuration not stated) | 105.3%
COCCc1noc(CN(C)c2nccc(C)n2)n1 | 10.01%
CN(Cc1nnc(C2CC2)n1C)C1CCN(Cc2ccncc2)C1 (configuration not stated) | 97.4%
O=C(O)C(F)(F)F.c1cnc(N2C[C@H]3CCN(CC4CC4)C[C@H]3C2)cn1 | 93.44%
CCN(CC)C(=O)CCn1ncc2c(Cl)cccc21 | 18.4%
CC(C)N(Cc1ccccc1)Cc1csc(-c2ncccn2)n1 | -35.25%
Cc1ncnc2c1CCN(Cc1ccc3c(c1)OCO3)CC2.O=C(O)C(F)(F)F | -11%
Cc1csc(C2(NCc3ccc(OCC(F)F)cc3)CCCC2)n1 | -12.46%
CC(c1cccs1)N(C)C(=O)c1cc(CN(C)Cc2ccccc2)on1 (configuration not stated) | -11.33%
Cc1ccc(N2CC[C@H]3O[C@@H](C(=O)N4CCCCO4)CC[C@H]32)nn1.O=C(O)C(F)(F)F | 113.9%
Cc1ccccc1CN(CCO)Cc1ncc[nH]1 | -0.936%
